Assay outcomes as filed in PubChem BioAssay.
ALOX15 inhib – blocks human 15-lipoxygenase activity; P16050; purified 15hLO-1, xylenol orange hydroperoxide absorbance; Potency, µM (highest dose often 57.1 µM), hits mostly inhibitors; hit rate 1.4% among 74,000; also: nearly all actives have a fitted effect of over 55% in size
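40 nM 15hLO-1 + cpd, 15 min RT; start w/ 50 uM AA (final), 6 min RT; stop/detect w/ 200 uM XO + 300 uM Fe(II) in 50 mM H2SO4, 30 min; A573/A405. Buffer 25 mM Hepes pH 7.5, 0.01% Triton X-100. No-enzyme wells as negative control.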
Hsp90 Hop PPI – changes Hsp90-Hop TPR2A binding signal, up or down; AlphaScreen TPR2A-His6 binding biotin-Hsp90 C-terminal peptide; Potency, µM (titrated, usually from 57 µM); hit rate 0.44% among 71,000; AID 595; active = well fitted curve in either direction with a large enough effect; inconclusive = small, poorly fitted or top-dose-only effect, or another doubt
IkB signaling – IkB pathway inhibition in ABC-DLBCL cells; ABC-DLBCL IkBa-CBG/CBR dual luciferase ratio, 4 h; response scale: scaled: untreated 0%, proteasome inhibitor 100%; Potency, µM (series often up to 57.1 µM); hit rate 0.04% among 110,000; AID 445; active = well fitted curve in the direction sought with a large enough effect in the signal ratio, not every such curve was filed as active; inconclusive = small, poorly fitted or top-dose-only effect, or a change in a side signal; the % refers to the signal ratio;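 also: the direction sought is a rising ratio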
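Luminescence ratio of IκBα-fused green versus native red beetle luciferase in OCI-Ly3 cells, 4 h post-doxycycline with compound; red signal alone, scaled from basal (0%) to zero light (-100%), flagged nonspecific or cytotoxic effects.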
Tau filament bind – binds recombinant human tau filaments; P10636; recombinant tau filaments, thioflavin S fluorescence, 15 h; filaments grown with octadecylsulfate alongside compound; Potency, µM (doses to about 57.1 µM); hit rate 2% among 71,000; AID 596;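 also: actives lower thioflavin S fluorescence by blocking filaments or displacing dye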
Target sequence (P10636 whole entry, looked up): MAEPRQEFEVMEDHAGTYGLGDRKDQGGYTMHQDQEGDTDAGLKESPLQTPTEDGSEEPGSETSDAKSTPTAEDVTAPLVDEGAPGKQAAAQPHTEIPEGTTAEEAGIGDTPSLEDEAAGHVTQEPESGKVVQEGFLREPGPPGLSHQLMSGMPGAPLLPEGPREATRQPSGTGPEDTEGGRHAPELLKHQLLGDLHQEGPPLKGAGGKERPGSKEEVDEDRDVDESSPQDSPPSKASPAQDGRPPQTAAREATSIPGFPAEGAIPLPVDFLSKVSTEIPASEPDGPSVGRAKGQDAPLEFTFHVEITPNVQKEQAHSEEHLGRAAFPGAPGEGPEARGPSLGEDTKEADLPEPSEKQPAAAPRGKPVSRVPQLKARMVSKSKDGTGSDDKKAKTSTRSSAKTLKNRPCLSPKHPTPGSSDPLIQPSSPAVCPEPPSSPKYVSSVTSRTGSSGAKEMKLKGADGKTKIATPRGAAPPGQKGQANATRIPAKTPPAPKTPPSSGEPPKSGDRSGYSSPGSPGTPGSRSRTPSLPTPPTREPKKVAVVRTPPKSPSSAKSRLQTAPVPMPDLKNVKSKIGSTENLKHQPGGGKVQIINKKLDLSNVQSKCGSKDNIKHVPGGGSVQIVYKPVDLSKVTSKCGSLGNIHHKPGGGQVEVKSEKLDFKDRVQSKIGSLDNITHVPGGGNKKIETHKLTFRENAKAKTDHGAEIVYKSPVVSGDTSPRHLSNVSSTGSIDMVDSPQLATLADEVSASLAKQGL
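Read-out: ThS fluorescence, 450 nm excitation/510 nm emission; lower signal marks blocked filament formation or displaced dye. Tau at 1 uM with 30 uM ODS, 10 uM ThS, 5 mM DTT, 100 mM NaCl, 10 mM HEPES pH 7.4; 15 h, 37 C.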
CRE Fsk mod – alters forskolin-stimulated CRE reporter signaling in CHO cells. Potency, µM (titrated, usually from 38.2 µM), most hits filed as activators. CHO CRE-bla reporter (cAMP response element driving beta-lactamase), forskolin EC10, beta-lactamase ratio. hit rate 2.5% among 71,000; active = well fitted activation curve with a large enough effect in the signal ratio, with a control signal flat, not every such curve was filed as active; inconclusive = small, poorly fitted or top-dose-only effect, or effect the other way, or a change in a side signal; the % refers to the signal ratio
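CHO CRE-bla cells, overnight plating in Opti-MEM with 0.5% dialyzed FBS; cpd titration + EC10 NKH 477, 3 h 37 °C; CCF4 2 h RT; ex 405/em 460 vs 530 ratio → %Activity, AC50.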
Large screens that a line does not name were inactive. Shown are actives, neighbours in structure and some others; about 3.6% of the full set was active somewhere. Unless noted, calls follow the shape of the dose curve; as a rule, active = well fitted curve in the direction sought with a large enough effect; inconclusive = small, poorly fitted or top-dose-only effect, or another doubt; inactive = no such curve, though single readings can be large; an effect the other way counts as inactive or inconclusive.

CCOc1ccc(-c2nnc3ccc(SCC(=O)NCc4ccco4)nn23)cc1	none
CCOC(=O)c1nnc2cc(-c3ccc(Br)cc3)nn2c1C	Tau filament bind 10µM
Cc1cc2n(n1)C(c1ccc(N(C)C)cc1)Nc1ccccc1-2 (stereo unspecified)	CRE Fsk mod 7.9µM
C/C=C/Cn1c(SC)nc2c1c(=O)[nH]c(=O)n2C	IkB signaling inconclusive, CRE Fsk mod 10µM
COc1nnc(-c2ccc(N3CCOCC3)c(NC(=O)c3ccco3)c2)c2ccccc12	CRE Fsk mod 2µM
COC(=O)/C=c1/sc2nc3ccccc3n2c1=O	ALOX15 inhib inconclusive
N=c1c(C(=O)NCc2ccco2)cc2c(=O)n3ccccc3nc2n1Cc1ccc(Cl)cc1	Tau filament bind 3.2µM, CRE Fsk mod 2.5µM
COc1ccc(Nc2nc(N)nc(SCc3nnc(C)s3)n2)cc1	CRE Fsk mod inconclusive
CCOc1ccc(C2c3c(oc4cc(C)c(C)cc4c3=O)C(=O)N2CCCN(C)C)cc1OC (stereo unspecified)	Tau filament bind 25.1µM
O=C(Nc1ccccc1)N(Cc1cccs1)c1ccc(F)cc1	none (no result: ALOX15 inhib, Hsp90 Hop PPI, Tau filament bind, CRE Fsk mod)
CCCc1noc(-c2ccc(NCc3ccccc3OC)c([N+](=O)[O-])c2)n1	none (no result: ALOX15 inhib, Hsp90 Hop PPI, Tau filament bind, CRE Fsk mod)
O=C(Cn1cc2c(n1)CCCC2)N1CCCc2ccccc21	ALOX15 inhib 25.1µM
CCC(C)Sc1nc2c(c(=O)[nH]c(=O)n2C)n1Cc1ccccc1Cl (stereo unspecified)	CRE Fsk mod 5µM
CCOC(=O)c1c(C)[nH]c(C)c1S(=O)(=O)N1CCC(C(=O)Nc2ccc(C)c(N(C)C)c2)CC1	none (no result: ALOX15 inhib, Hsp90 Hop PPI, Tau filament bind, CRE Fsk mod)
Cc1nc2oc3c(NCc4ccccn4)ncnc3c2c2c1COC(C)(C)C2	CRE Fsk mod inconclusive
COc1ccc(CCNc2nc(-c3sc(N)nc3C)cs2)cc1OC	IkB signaling inconclusive, Tau filament bind 15.8µM, CRE Fsk mod inconclusive
CSc1nnc(-c2ccco2)c(-c2ccco2)n1	ALOX15 inhib 2µM, CRE Fsk mod inconclusive
COc1ccccc1NC(=O)CCN1CCCCC1	none (no result: ALOX15 inhib, Hsp90 Hop PPI, Tau filament bind, CRE Fsk mod)
COc1cc(NC(=O)C2CCCN2S(=O)(=O)c2ccc3c(c2)CCC(=O)N3)cc(OC)c1 (stereo unspecified)	Hsp90 Hop PPI inconclusive
COc1ccc(CCN2C(=O)c3cccnc3C2=O)cc1OC	none
COC(=O)c1cc(COc2ccc3oc(C)c(C(=O)OC)c3c2)c(C)o1	IkB signaling inconclusive, CRE Fsk mod 5.01µM
CCOC(=O)c1cc(-c2ccccc2)nn1Cc1ccccc1	none (no result: ALOX15 inhib, Hsp90 Hop PPI, Tau filament bind, CRE Fsk mod)
COc1ccc2cc3c(N)c(C(=O)NCc4ccco4)sc3nc2c1	CRE Fsk mod 12.6µM
CCOc1cc(C)nc(NCCc2ccc(OC)c(OC)c2)n1	CRE Fsk mod inconclusive
CCn1c(=N)c(C(=O)OC)cc2c(=O)n3ccccc3nc21	CRE Fsk mod 10µM
O=C(CCC1N=C2c3ccccc3N=C(SCc3ccccc3Cl)N2C1=O)N1CCN(c2ccccc2)CC1 (stereo unspecified)	none (no result: ALOX15 inhib, Hsp90 Hop PPI, Tau filament bind, CRE Fsk mod)
COc1cc2oc(-c3ccccc3)cc(=O)c2cc1O	IkB signaling inconclusive, Tau filament bind inconclusive, CRE Fsk mod inconclusive
CN(C)C(=O)c1ccc2c(c1)N(CC(=O)NCc1ccccc1Cl)C(=O)C1CCCCN21 (stereo unspecified)	none (no result: ALOX15 inhib, Hsp90 Hop PPI, Tau filament bind, CRE Fsk mod)
CCOc1ccc(C(=O)NCCc2sc(-c3ccc(OC)c(OC)c3)nc2C)cc1	none (no result: ALOX15 inhib, Hsp90 Hop PPI, Tau filament bind, CRE Fsk mod)
Cc1nc(N)sc1-c1csc(Nc2ccc(Cl)cn2)n1	Tau filament bind 15.8µM
Cc1ccccc1NC(=O)c1nc[nH]c1C(=O)NCc1ccccc1	IkB signaling inconclusive, CRE Fsk mod 12.6µM
CN1CCC[C@H](C(=O)OCC(=O)[C@]2(O)CC[C@@H]3[C@H]4CCC5=CC(=O)CC[C@@]5(C)[C@H]4[C@@H](O)C[C@]32C)C1	none
COCCNc1nc(-c2cccc(NS(C)(=O)=O)c2)nc2ccccc12	CRE Fsk mod inconclusive
O=C(Nc1ccccc1C(F)(F)F)N1CCOc2ccc(Cl)cc21	none (no result: ALOX15 inhib, Hsp90 Hop PPI, Tau filament bind, CRE Fsk mod)
COC(=O)c1ccc(C2c3c(oc4cc(C)c(C)cc4c3=O)C(=O)N2CCCN(C)C)cc1 (stereo unspecified)	IkB signaling inconclusive, Tau filament bind 10µM
CO/N=C\[C@@H](OC)[C@H](C)/C=C\CC(=O)OC	none (no result: Hsp90 Hop PPI, IkB signaling, Tau filament bind, CRE Fsk mod)
COC(=O)c1ccc(Cl)cc1NC(=O)Nc1nnc(N(C)C2CCCCC2)s1	none (no result: ALOX15 inhib, Hsp90 Hop PPI, Tau filament bind, CRE Fsk mod)
COc1ccc(Nc2nc(-c3sc(N)nc3C)cs2)cc1	Hsp90 Hop PPI inconclusive, Tau filament bind 12.6µM
